# Reference: the supplement of paper PMC4466140
# Tests used:
# Test in all cases: SPOT peptide array binding signal intensity (averaged, normalized) (arbitrary units (background-subtracted, floor 0; scale differs between SH3 domains)); higher = stronger binding of the SH3 domain to the peptide
# AgAbp1 = molecular target: AgAbp1
# Method in brief: (§1)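 The binding signal is the normalized, background-subtracted spot intensity averaged over replicates; its arbitrary units differ between domains. It was obtained by incubating 10 μg/ml GST-fused SH3 domains from four yeast species overnight at 4°C in TBS-based blocking buffer on cellulose membranes with synthetic 15-mer peptides, cysteines replaced by serines, then detecting with anti-GST antibody, HRP anti-mouse secondary and luminol.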
# AgBbc1 = molecular target: AgBbc1
# Method in brief: as §1
# AgBem1-D1 = molecular target: AgBem1-D1
# Method in brief: as §1
# AgBzz1-D1 = molecular target: AgBzz1-D1
# Method in brief: as §1
# AgBzz1-D2 = molecular target: AgBzz1-D2
# Method in brief: as §1
# AgCyk3 = molecular target: AgCyk3
# Method in brief: as §1
# AgFus1 = molecular target: AgFus1
# Method in brief: as §1
# AgHof1 = molecular target: AgHof1
# Method in brief: as §1
# AgHse1 = molecular target: AgHse1
# Method in brief: as §1
# AgLsb1 = molecular target: AgLsb1
# Method in brief: as §1
# AgLsb4 = molecular target: AgLsb4
# Method in brief: as §1
# AgMyo5 = molecular target: AgMyo5
# Method in brief: as §1
# AgNbp2 = molecular target: AgNbp2
# Method in brief: as §1
# AgRvs167 = molecular target: AgRvs167
# Method in brief: as §1
# AgSho1 = molecular target: AgSho1
# Method in brief: as §1
# AgSla1-D1-D2 = molecular target: AgSla1-D1-D2
# Method in brief: as §1
# AgSla1-D3 = molecular target: AgSla1-D3
# Method in brief: as §1
# CaAbp1-D1 = molecular target: CaAbp1-D1
# Method in brief: as §1
# CaAbp1-D2 = molecular target: CaAbp1-D2
# Method in brief: as §1
# CaBbc1 = molecular target: CaBbc1
# Method in brief: as §1
# CaBem1-D1 = molecular target: CaBem1-D1
# Method in brief: as §1
# CaBzz1-D1 = molecular target: CaBzz1-D1
# Method in brief: as §1
# CaBzz1-D2 = molecular target: CaBzz1-D2
# Method in brief: as §1
# CaCyk3 = molecular target: CaCyk3
# Method in brief: as §1
# CaFus1 = molecular target: CaFus1
# Method in brief: as §1
# CaHof1 = molecular target: CaHof1
# Method in brief: as §1
# CaHse1 = molecular target: CaHse1
# Method in brief: as §1
# CaLsb1 = molecular target: CaLsb1
# Method in brief: as §1
# CaLsb4 = molecular target: CaLsb4
# Method in brief: as §1
# CaMyo5 = molecular target: CaMyo5
# Method in brief: as §1
# CaNbp2 = molecular target: CaNbp2
# Method in brief: as §1
# CaRvs167 = molecular target: CaRvs167
# Method in brief: as §1
# CaRvs167-3 = molecular target: CaRvs167-3
# Method in brief: as §1
# CaSho1 = molecular target: CaSho1
# Method in brief: as §1
# CaSla1-D1-D2 = molecular target: CaSla1-D1-D2
# Method in brief: as §1
# CaSla1-D3 = molecular target: CaSla1-D3
# Method in brief: as §1
# ScAbp1 = molecular target: ScAbp1
# Method in brief: as §1
# ScBbc1 = molecular target: ScBbc1
# Method in brief: as §1
# ScBem1-D1 = molecular target: ScBem1-D1
# Method in brief: as §1
# ScBzz1-D1 = molecular target: ScBzz1-D1
# Method in brief: as §1
# ScBzz1-D2 = molecular target: ScBzz1-D2
# Method in brief: as §1
# ScCyk3 = molecular target: ScCyk3
# Method in brief: as §1
# ScFus1 = molecular target: ScFus1
# Method in brief: as §1
# ScHof1 = molecular target: ScHof1
# Method in brief: as §1
# ScHse1 = molecular target: ScHse1
# Method in brief: as §1
# ScLsb1 = molecular target: ScLsb1
# Method in brief: as §1
# ScLsb2 = molecular target: ScLsb2
# Method in brief: as §1
# ScLsb3 = molecular target: ScLsb3
# Method in brief: as §1
# ScLsb4 = molecular target: ScLsb4
# Method in brief: as §1
# ScMyo3 = molecular target: ScMyo3
# Method in brief: as §1
# ScMyo5 = molecular target: ScMyo5
# Method in brief: as §1
# ScNbp2 = molecular target: ScNbp2
# Method in brief: as §1
# ScPex13 = molecular target: ScPex13
# Method in brief: as §1
# ScRvs167 = molecular target: ScRvs167
# Method in brief: as §1
# ScSho1 = molecular target: ScSho1
# Method in brief: as §1
# ScSla1-D1-D2 = molecular target: ScSla1-D1-D2
# Method in brief: as §1
# ScSla1-D3 = molecular target: ScSla1-D3
# Method in brief: as §1
# SpAbp1-D1 = molecular target: SpAbp1-D1
# Method in brief: as §1
# SpBbc1 = molecular target: SpBbc1
# Method in brief: as §1
# SpBzz1-D1 = molecular target: SpBzz1-D1
# Method in brief: as §1
# SpBzz1-D2 = molecular target: SpBzz1-D2
# Method in brief: as §1
# SpCyk3 = molecular target: SpCyk3
# Method in brief: as §1
# SpHof1 = molecular target: SpHof1
# Method in brief: as §1
# SpHof1-2 = molecular target: SpHof1-2
# Method in brief: as §1
# SpHof1-3 = molecular target: SpHof1-3
# Method in brief: as §1
# SpHse1 = molecular target: SpHse1
# Method in brief: as §1
# SpLsb1 = molecular target: SpLsb1
# Method in brief: as §1
# SpLsb4 = molecular target: SpLsb4
# Method in brief: as §1
# SpMyo1 = molecular target: SpMyo1
# Method in brief: as §1
# SpNbp2 = molecular target: SpNbp2
# Method in brief: as §1
# SpPex13 = molecular target: SpPex13
# Method in brief: as §1
# SpRvs167 = molecular target: SpRvs167
# Method in brief: as §1
# SpSla1-D1-D2 = molecular target: SpSla1-D1-D2
# Method in brief: as §1
# SpSla1-D3 = molecular target: SpSla1-D3
# Method in brief: as §1
binder,measurement,setting,value
RLSFFFPLDPAYIRN,SPOT peptide array binding signal intensity,AgAbp1,≤ 0
same,SPOT peptide array binding signal intensity,AgBbc1,2.25
same,SPOT peptide array binding signal intensity,AgBem1-D1,121
same,SPOT peptide array binding signal intensity,AgBzz1-D1,27
same,SPOT peptide array binding signal intensity,AgBzz1-D2,72.5
same,SPOT peptide array binding signal intensity,AgCyk3,7
same,SPOT peptide array binding signal intensity,AgFus1,854
same,SPOT peptide array binding signal intensity,AgHof1,34
same,SPOT peptide array binding signal intensity,AgHse1,1180
same,SPOT peptide array binding signal intensity,AgLsb1,1.5
same,SPOT peptide array binding signal intensity,AgLsb4,152
same,SPOT peptide array binding signal intensity,AgMyo5,1.5
same,SPOT peptide array binding signal intensity,AgNbp2,34
same,SPOT peptide array binding signal intensity,AgRvs167,4
same,SPOT peptide array binding signal intensity,AgSho1,50
same,SPOT peptide array binding signal intensity,AgSla1-D1-D2,37
same,SPOT peptide array binding signal intensity,AgSla1-D3,8.5
same,SPOT peptide array binding signal intensity,CaAbp1-D1,2
same,SPOT peptide array binding signal intensity,CaAbp1-D2,≤ 0
same,SPOT peptide array binding signal intensity,CaBbc1,≤ 0
same,SPOT peptide array binding signal intensity,CaBem1-D1,24
same,SPOT peptide array binding signal intensity,CaBzz1-D1,32.5
same,SPOT peptide array binding signal intensity,CaBzz1-D2,43
same,SPOT peptide array binding signal intensity,CaCyk3,3
same,SPOT peptide array binding signal intensity,CaFus1,2490
same,SPOT peptide array binding signal intensity,CaHof1,0.5
same,SPOT peptide array binding signal intensity,CaHse1,134
same,SPOT peptide array binding signal intensity,CaLsb1,1.5
same,SPOT peptide array binding signal intensity,CaLsb4,45.5
same,SPOT peptide array binding signal intensity,CaMyo5,187
same,SPOT peptide array binding signal intensity,CaNbp2,474
same,SPOT peptide array binding signal intensity,CaRvs167,57.8
same,SPOT peptide array binding signal intensity,CaRvs167-3,238
same,SPOT peptide array binding signal intensity,CaSho1,1050
same,SPOT peptide array binding signal intensity,CaSla1-D1-D2,≤ 0
same,SPOT peptide array binding signal intensity,CaSla1-D3,35.8
same,SPOT peptide array binding signal intensity,ScAbp1,2
same,SPOT peptide array binding signal intensity,ScBbc1,≤ 0
same,SPOT peptide array binding signal intensity,ScBem1-D1,17
same,SPOT peptide array binding signal intensity,ScBzz1-D1,42
same,SPOT peptide array binding signal intensity,ScBzz1-D2,79
same,SPOT peptide array binding signal intensity,ScCyk3,282
same,SPOT peptide array binding signal intensity,ScFus1,627
same,SPOT peptide array binding signal intensity,ScHof1,2
same,SPOT peptide array binding signal intensity,ScHse1,1380
same,SPOT peptide array binding signal intensity,ScLsb1,0.5
same,SPOT peptide array binding signal intensity,ScLsb2,≤ 0
same,SPOT peptide array binding signal intensity,ScLsb3,48
same,SPOT peptide array binding signal intensity,ScLsb4,9
same,SPOT peptide array binding signal intensity,ScMyo3,9.5
same,SPOT peptide array binding signal intensity,ScMyo5,5
same,SPOT peptide array binding signal intensity,ScNbp2,84.5
same,SPOT peptide array binding signal intensity,ScPex13,6.25
same,SPOT peptide array binding signal intensity,ScRvs167,7.67
same,SPOT peptide array binding signal intensity,ScSho1,738
same,SPOT peptide array binding signal intensity,ScSla1-D1-D2,13
same,SPOT peptide array binding signal intensity,ScSla1-D3,37.5
same,SPOT peptide array binding signal intensity,SpAbp1-D1,1
same,SPOT peptide array binding signal intensity,SpBbc1,0.5
same,SPOT peptide array binding signal intensity,SpBzz1-D1,121
same,SPOT peptide array binding signal intensity,SpBzz1-D2,2
same,SPOT peptide array binding signal intensity,SpCyk3,24
same,SPOT peptide array binding signal intensity,SpHof1,130
same,SPOT peptide array binding signal intensity,SpHof1-2,45
same,SPOT peptide array binding signal intensity,SpHof1-3,389
same,SPOT peptide array binding signal intensity,SpHse1,1620
same,SPOT peptide array binding signal intensity,SpLsb1,≤ 0
same,SPOT peptide array binding signal intensity,SpLsb4,15
same,SPOT peptide array binding signal intensity,SpMyo1,17.8
same,SPOT peptide array binding signal intensity,SpNbp2,69.5
same,SPOT peptide array binding signal intensity,SpPex13,23.5
same,SPOT peptide array binding signal intensity,SpRvs167,11.2
same,SPOT peptide array binding signal intensity,SpSla1-D1-D2,6
same,SPOT peptide array binding signal intensity,SpSla1-D3,32
GTIARPLFLVVLFFI,SPOT peptide array binding signal intensity,CaNbp2,600
same,SPOT peptide array binding signal intensity,CaRvs167,49
same,SPOT peptide array binding signal intensity,CaRvs167-3,17
same,SPOT peptide array binding signal intensity,CaSho1,730
same,SPOT peptide array binding signal intensity,CaSla1-D1-D2,≤ 0
same,SPOT peptide array binding signal intensity,CaSla1-D3,5.75
same,SPOT peptide array binding signal intensity,ScAbp1,3
same,SPOT peptide array binding signal intensity,ScBbc1,≤ 0
same,SPOT peptide array binding signal intensity,ScBem1-D1,1
same,SPOT peptide array binding signal intensity,ScBzz1-D1,40
same,SPOT peptide array binding signal intensity,ScBzz1-D2,37.5
same,SPOT peptide array binding signal intensity,ScCyk3,50
same,SPOT peptide array binding signal intensity,ScFus1,2030
same,SPOT peptide array binding signal intensity,ScHof1,≤ 0
same,SPOT peptide array binding signal intensity,ScHse1,472
same,SPOT peptide array binding signal intensity,ScLsb1,≤ 0
same,SPOT peptide array binding signal intensity,ScLsb2,≤ 0
same,SPOT peptide array binding signal intensity,ScLsb3,≤ 0
same,SPOT peptide array binding signal intensity,ScLsb4,≤ 0
same,SPOT peptide array binding signal intensity,ScMyo3,≤ 0
same,SPOT peptide array binding signal intensity,ScMyo5,1
same,SPOT peptide array binding signal intensity,ScNbp2,78.5
same,SPOT peptide array binding signal intensity,ScPex13,≤ 0
same,SPOT peptide array binding signal intensity,ScRvs167,1.67
same,SPOT peptide array binding signal intensity,ScSho1,1050
same,SPOT peptide array binding signal intensity,ScSla1-D1-D2,≤ 0
same,SPOT peptide array binding signal intensity,ScSla1-D3,1
same,SPOT peptide array binding signal intensity,SpAbp1-D1,3.5
same,SPOT peptide array binding signal intensity,SpBbc1,2
same,SPOT peptide array binding signal intensity,SpBzz1-D1,111
same,SPOT peptide array binding signal intensity,SpBzz1-D2,≤ 0
same,SPOT peptide array binding signal intensity,SpCyk3,24
same,SPOT peptide array binding signal intensity,SpHof1,45
same,SPOT peptide array binding signal intensity,SpHof1-2,22.5
same,SPOT peptide array binding signal intensity,SpHof1-3,637
same,SPOT peptide array binding signal intensity,SpHse1,1630
same,SPOT peptide array binding signal intensity,SpLsb1,≤ 0
same,SPOT peptide array binding signal intensity,SpLsb4,≤ 0
same,SPOT peptide array binding signal intensity,SpMyo1,4.25
same,SPOT peptide array binding signal intensity,SpNbp2,160
same,SPOT peptide array binding signal intensity,SpPex13,1
same,SPOT peptide array binding signal intensity,SpRvs167,≤ 0
same,SPOT peptide array binding signal intensity,SpSla1-D1-D2,1
same,SPOT peptide array binding signal intensity,SpSla1-D3,≤ 0
